Screens deposited in PubChem by Broad Institute.
HSF1 activator: increases HSF-1 driven luciferase reporter signal. NIH3T3-HGL HSF-1 luciferase reporter, MG132, 8 h; 100% = twice DMSO control signal. activation, % at 9 µM. 300,000 tested, 1.7% active. AID 504408;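 active means mean replicate activation of at least 50% with a set share of replicates each reaching 50%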
HSF1 inh: HSF1 inhibition. activity change, negative = inhibition, % at 7.5 µM (by protocol). NIH3T3-HGL HSE-luciferase, MG132-induced, luminescence 8 h; stronger effect = lower value. 300,000 tested, 0.77% active;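 active means more than half of replicate wells show activity change below -50%, luminescence cut by over half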;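 further: luciferase reports HSF-1 transcriptional activity via heat shock element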
esBAF inh: SWI/SNF esBAF complex inhibition. mouse ES cells, Bmi1-luciferase knock-in reporter, 24 h; 100% = twice the neutral-well signal. reporter increase, % at 12.5 µM. 350,000 tested, 2% active; in the data active means activation above about 40%;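 further: a rise in the Bmi1 reporter signal indicates esBAF inhibition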
MITF act: MITF TRPM1 promoter activation in melanoma cells; SK-MEL-5 TRPM1-promoter luciferase, 24 h; % of positive control, neutral wells = 0; activation, % at 12.5 µM; 300,000 tested, 0.75% active;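 active means mean activation of at least 80% with every replicate also reaching 80%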
Wnt bcat act: Wnt/beta-catenin pathway activation. Wnt/beta-catenin reporter cell assay, activator, plate reader. AID 743398. activation, % at 9.35 µM. 300,000 tested, 1.2% active; in the data active means activation above about 30%, passing the limit was not always enough
Large screens that a line does not name were inactive. Most compounds without a hit are left out; they make up all but 3.9% or so of the library.

O=C(c1cc(-c2ccc(F)cc2)on1)N1CCOCC1	none (no result: MITF act)
CC(=O)c1ccc(NC(=O)c2ccc3nc(-c4ccco4)c(-c4ccco4)nc3c2)cc1	none (no result: Wnt bcat act)
CC(C)OC(=O)Cn1nnc2c(cnn2-c2ccccc2)c1=O	esBAF inh 47 (no result: Wnt bcat act)
COc1ccccc1CN1C[C@@H](C)[C@@H](OC)CN(C)C(=O)c2cc(NC(C)=O)ccc2OC[C@H]1C	none (no result: HSF1 activator, HSF1 inh, MITF act, Wnt bcat act)
CC(C)(C)C(=O)N1CCN(c2ccc(NC(=O)c3ccc([N+](=O)[O-])o3)cc2)CC1	none
C[C@@H]1CN([C@@H](C)CO)C(=O)c2cc(NS(=O)(=O)c3ccc(Cl)cc3)ccc2O[C@H]1CN(C)C(=O)Nc1ccccc1	none (no result: HSF1 activator, HSF1 inh, MITF act, Wnt bcat act)
Clc1ccc(-c2cn3c(n2)SCC3)cc1	HSF1 activator 58.4, esBAF inh 56.1, Wnt bcat act 46.8
O=C(CCn1c(=O)oc2ccccc21)N1CCc2ccccc21	esBAF inh 41
O=C1/C(=C/c2cccc([N+](=O)[O-])c2)CCc2ccccc21	none (no result: Wnt bcat act)
Cc1ccc(-c2nn(-c3ccccc3)cc2C=O)o1	esBAF inh inconclusive, Wnt bcat act 45.5
C[n+]1ccccc1/C=C/c1ccc(F)c(F)c1	none (no result: MITF act)
CC(=O)c1ccc(OC(=O)Oc2ccc(C(C)=O)cc2)cc1	none (no result: HSF1 activator, HSF1 inh, esBAF inh)
O=C(c1cc(-c2ccccc2O)on1)N1CCOCC1	esBAF inh 51, MITF act 96, Wnt bcat act 35
CCNC(=O)c1sc2cc(C)ccc2c1Cl	esBAF inh 24
O=C1c2ccccc2C(=O)N1CCC(=O)N1CCc2ccccc21	none (no result: HSF1 activator, HSF1 inh, Wnt bcat act)
CCC(=O)N1[C@H](CO)[C@@H]2c3ccccc3N(C(=O)c3ccncc3)C[C@@H]21	none (no result: HSF1 activator, HSF1 inh, MITF act, Wnt bcat act)
Nc1nc(SCc2ccccn2)c2ncn(C3CCCC3)c2n1	esBAF inh 44 (no result: HSF1 activator, HSF1 inh)
COc1ccc(-c2cc(C(=O)Nc3ccc(C)c(N)c3)c3ccccc3n2)cc1	HSF1 activator 74
CC(=O)c1ccc(OCc2cc(C(=O)N(C)Cc3cc(C)no3)no2)cc1	esBAF inh 62
COc1ccc(CNC(=O)N(C)C[C@@H]2OCc3ccccc3-c3c(n(C)c4ccccc34)C(=O)N([C@H](C)CO)C[C@@H]2C)cc1	esBAF inh 46 (no result: HSF1 activator, HSF1 inh, MITF act, Wnt bcat act)
CC(=O)Nc1ccc(-c2nc3cc(Cl)ccc3o2)cc1	none (no result: MITF act)
O=C(NC1CCN(Cc2ccccc2)CC1)c1ccc(Cn2c(=S)[nH]c3ccc(N4CCOCC4)cc3c2=O)cc1	MITF act 81
Cc1ccc(C(=O)C=CC=Cc2ccccc2)cc1	none (no result: HSF1 activator, HSF1 inh, MITF act)
CC1CC(C)CN(C(=O)/C=C/c2ccc([N+](=O)[O-])s2)C1 (stereo unspecified)	HSF1 activator 74.9 (no result: esBAF inh)
COc1ccc(NC(=O)c2ccco2)cc1N	HSF1 inh -57
CCc1ccc(N(C(=O)c2snc(C(N)=O)c2N)C(C(=O)NC2CCCC2)c2ccco2)cc1 (stereo unspecified)	none
O=C(Nc1cccnc1)c1cc(-c2ccc(Cl)c(Cl)c2)on1	HSF1 activator inconclusive
C[C@H]1CN([C@@H](C)CO)C(=O)c2cc(C3=CCCC3)cnc2O[C@H]1CN(C)Cc1ccccc1	none (no result: HSF1 activator, HSF1 inh, MITF act, Wnt bcat act)
O=C(N/N=C/c1ccc(Cl)cc1Cl)Nc1ccccc1	none (no result: Wnt bcat act)
Cc1ccc(/C=C2/C(=O)ON=C2c2ccccc2)o1	HSF1 activator 86 (no result: esBAF inh, MITF act)
O=C(NCCc1ccccc1)c1ccc(Cl)c([N+](=O)[O-])c1	none
O=C(c1ccc2c3n(nc2c1)-c1ccc(Cl)cc1CO3)N1CCOCC1	esBAF inh 73.2, MITF act 125.8, Wnt bcat act 33.4
Cc1ccc(S(=O)(=O)N(C)C[C@H]2Oc3ccc(NC(=O)Cn4cnnn4)cc3CC(=O)N([C@H](C)CO)C[C@H]2C)cc1	none (no result: HSF1 activator, HSF1 inh, MITF act, Wnt bcat act)
Cc1ccc(OCC(=O)Nc2cc(C(C)(C)C)on2)cc1C	none (no result: esBAF inh)
O=C(Nc1nc2ccccc2s1)C1CCCO1 (stereo unspecified)	none (no result: MITF act, Wnt bcat act)
Oc1ccc(-c2nc3ccc4ccccc4c3c3c2CCC3)cc1O	HSF1 activator 61 (no result: esBAF inh)
COc1ccc(NC(=O)N(C)C[C@@H]2Oc3ccc(NS(=O)(=O)c4ccc(F)cc4)cc3C(=O)N([C@H](C)CO)C[C@@H]2C)cc1	none (no result: HSF1 activator, HSF1 inh, MITF act, Wnt bcat act)
COc1cc(OC)c(C(=O)Nc2cccnc2)cc1OC	none
